Records with an inconclusive call do not appear. Activity calls are given as the source filed them. Calls follow the shape of the dose curve; as a rule, active = well fitted curve in the direction sought with a large enough effect; inconclusive = small, poorly fitted or top-dose-only effect, or another doubt; inactive = no such curve, though single readings can be large; an effect the other way counts as inactive or inconclusive.
Columns and labels:
[1] = qHTS of pediatric cancer cell lines to identify multiple opportunities for drug repurposing: Primary screen for Rh30 cells (AID 1347107); also: nearly all actives have a fitted effect of over 75% in size
Outline: (§1)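 Cells (500-1,000/well) in growth media were settled 5 h at 37 degrees C, then given compounds for 48 h. Viability was read as CellTiter-Glo luminescence. Primary runs used MIPE at 11 points (0.78 nM-46 µM) and NPC at 8 points (0.59 nM-46 µM); follow-ups used 11 points.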

[2] = qHTS of pediatric cancer cell lines to identify multiple opportunities for drug repurposing: Primary screen for Rh41 cells (AID 1347108); also: nearly all actives have a fitted effect of over 70% in size
Outline: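 Quantitative HTS format: each compound titrated (MIPE 11 points from 0.78 nM, NPC 8 points from 0.59 nM) onto cells plated 5 hours earlier. After 48 h at 37 degrees C, CellTiter-Glo luminescence was recorded.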

[3] = qHTS of pediatric cancer cell lines to identify multiple opportunities for drug repurposing: Confirmatory screen for NB1643 cells (AID 1347109); also: nearly all actives have a fitted effect of over 45% in size
Outline: as §1

[4] = qHTS of pediatric cancer cell lines to identify multiple opportunities for drug repurposing: Confirmatory screen for A673 cells (AID 1347110);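 also: cells exposed to compound for 48 h before the viability read; nearly all actives have a fitted effect of over 65% in size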
Outline: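 Cells plated at 500-1,000/well were treated five hours later with multi-point dilutions up to 46 µM final. After two days, CellTiter-Glo was added and luminescence read.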

[5] = qHTS of pediatric cancer cell lines to identify multiple opportunities for drug repurposing: Confirmatory screen for SK-N-MC cells (AID 1347111);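 also: cells exposed to compound for 48 h before the readout; nearly all actives have a fitted effect of over 70% in size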
Outline: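 Metabolically active cells were quantified by ATP-dependent luminescence (CellTiter-Glo, 15 min at room temperature) following 48 h treatment. Cells had been plated at 500-1,000 per well and settled for 5 h beforehand.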

[6] = qHTS of pediatric cancer cell lines to identify multiple opportunities for drug repurposing: Confirmatory screen for LAN-5 cells (AID 1347113); also: nearly all actives have a fitted effect of over 65% in size
Outline: as §1

[7] = qHTS of pediatric cancer cell lines to identify multiple opportunities for drug repurposing: Confirmatory screen for NB-EBc1 cells (AID 1347115);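 also: cells exposed to compound for 48 h before the viability read; nearly all actives have a fitted effect of over 45% in size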
Outline: as §1

[8] = qHTS of pediatric cancer cell lines to identify multiple opportunities for drug repurposing: Confirmatory screen for BT-12 cells (AID 1347112); also: nearly all actives have a fitted effect of over 55% in size
Outline: as §1

[9] = qHTS of pediatric cancer cell lines to identify multiple opportunities for drug repurposing: Confirmatory screen for DAOY cells (AID 1347114); also: nearly all actives have a fitted effect of over 65% in size
Outline: (§2)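 Viability measured as metabolically active cells via CellTiter-Glo luminescence following 48 hours of compound exposure, 11-point dilutions in confirmatory testing. 500-1,000 cells/well plated 5 hours before dosing; controls were DMSO and 2.3 µM bortezomib.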

[10] = qHTS of pediatric cancer cell lines to identify multiple opportunities for drug repurposing: Confirmatory screen for SJ-GBM2 cells (AID 1347116); also: nearly all actives have a fitted effect of over 60% in size
Outline: as §2

Measured: Potency
Potency is read from the fitted curve at half-maximal effect.

CN(C)CC=CC(=O)Nc1cc2c(Nc3ccc(F)c(Cl)c3)ncnc2cc1O[C@H]1CCOC1
active: [1] 14.8 µM | [2] 7.43 µM

C1Cc2[nH]nc(-c3nn[nH]n3)c2C1
inactive: [1] | [2]

C[C@@H](Oc1cc(-c2cnn(C3CCNCC3)c2)cnc1N)c1c(Cl)ccc(F)c1Cl
active: [1] 18.7 µM | [2] 18.7 µM | [3] 5.85 µM | [4] 3.29 µM | [5] 5.85 µM | [6] 5.85 µM | [7] 16.5 µM

CC(C)(C)c1cnc(CSc2cnc(NC(=O)C3CCNCC3)s2)o1
active: [2] 0.59 µM | [3] 0.165 µM | [4] 0.414 µM | [5] 0.329 µM | [8] 0.369 µM | [6] 0.261 µM | [9] 1.17 µM | [10] 0.414 µM
inactive: [1]

Cc1ccc(NC(=O)C2(c3ccc4c(c3)OC(F)(F)O4)CC2)nc1-c1cccc(C(=O)O)c1
active: [2] 0.296 µM | [8] 10.4 µM
inactive: [1] | [3] | [4] | [5] | [7]

O=C(O)Cn1nnc(-c2cc(N3CCC(Oc4cc(F)ccc4Br)CC3)no2)n1
inactive: [1] | [2]

CC(C)(O)c1cc2nc(-c3cnc(N)nc3)nc(N3CCOCC3)c2s1
active: [1] 5.26 µM | [2] 0.372 µM | [3] 1.47 µM | [4] 1.85 µM | [5] 1.17 µM | [6] 0.737 µM

COc1cc2c(Oc3ccc4[nH]c(C)cc4c3F)ncnc2cc1OCCCN1CCCC1
active: [1] 23.5 µM | [2] 18.7 µM

NC(=O)Nc1cc(-c2cccc(F)c2)sc1C(=O)N[C@H]1CCCNC1
inactive: [8]
active: [1] 0.833 µM | [2] 1.87 µM | [3] 0.928 µM | [4] 1.85 µM | [5] 0.414 µM | [6] 0.827 µM | [9] 2.33 µM | [7] 1.65 µM | [10] 1.04 µM

Cc1cc(Nc2cc(CN3CCOCC3)c3nc(C)c(Cc4ccc(Cl)cc4F)n3n2)n[nH]1
active: [1] 14.8 µM | [2] 14.8 µM

O=c1[nH]nc(Sc2ncc([N+](=O)[O-])s2)n1-c1ccc2c(c1)OCCO2
active: [1] 10.5 µM | [2] 6.62 µM | [3] 7.37 µM | [4] 9.27 µM | [5] 5.85 µM | [8] 9.27 µM | [6] 7.37 µM | [9] 23.3 µM | [7] 7.37 µM | [10] 13.1 µM

Nc1ncnc2c1c(-c1cnc3[nH]ccc3c1)nn2C1CCCC1
active: [1] 2.09 µM | [2] 0.935 µM | [3] 8.27 µM | [4] 3.69 µM | [5] 1.65 µM | [8] 3.69 µM | [6] 1.47 µM | [7] 10.4 µM | [10] 2.33 µM

COc1ccc2c(c1)CC[C@@H](CN(C)CC(=O)O)[C@H]2c1ccccc1
active: [2] 5.9 µM
inactive: [1]

O=C(C=Cc1c(C(=O)O)[nH]c2cc(Cl)cc(Cl)c12)Nc1ccccc1
inactive: [1] | [2]

Nc1ccn([C@@H]2CS[C@H](CO)O2)c(=O)n1
inactive: [1] | [2]

C=CC(=O)Nc1cc2c(Nc3ccc(F)c(Cl)c3)ncnc2cc1C#CC(C)(C)N1CCN(C)CC1
active: [1] 11.8 µM | [2] 9.35 µM | [3] 5.37 µM | [4] 4.27 µM | [5] 1.91 µM | [8] 17 µM | [6] 5.37 µM | [9] 4.79 µM | [7] 15.1 µM | [10] 6.03 µM

CN1CCC(CNc2ccc3ncc(-c4cccc(OC(F)(F)F)c4)n3n2)CC1
active: [1] 23.5 µM | [2] 18.7 µM

C#Cc1cccc(Nc2ncnc3cc(OC)c(OCCCCCCC(=O)NO)cc23)c1
active: [1] 11.8 µM | [2] 0.372 µM | [3] 0.955 µM | [4] 2.4 µM | [5] 0.603 µM | [8] 5.37 µM | [6] 0.676 µM | [9] 2.14 µM | [7] 1.7 µM | [10] 1.91 µM

CC1COC2(CCN(c3nc(=O)c4cc(C(F)(F)F)cc([N+](=O)[O-])c4s3)CC2)O1 (stereo unspecified)
inactive: [1] | [2]

CCn1cc(-c2ccnc3[nH]c(-c4cccc(CN(C)C)c4)cc23)c(-c2ccc(NC(=O)N(C)C)cc2)n1
active: [1] 14.8 µM | [2] 5.9 µM | [3] 3.69 µM | [4] 1.85 µM | [5] 0.0657 µM | [6] 6.57 µM | [9] 18.5 µM | [10] 0.928 µM
